The target in experiment [1] is T1, Inhibitor of nuclear factor kappa-B kinase subunit alpha (Homo sapiens) (UniProt O15111).
T1 sequence (whole entry): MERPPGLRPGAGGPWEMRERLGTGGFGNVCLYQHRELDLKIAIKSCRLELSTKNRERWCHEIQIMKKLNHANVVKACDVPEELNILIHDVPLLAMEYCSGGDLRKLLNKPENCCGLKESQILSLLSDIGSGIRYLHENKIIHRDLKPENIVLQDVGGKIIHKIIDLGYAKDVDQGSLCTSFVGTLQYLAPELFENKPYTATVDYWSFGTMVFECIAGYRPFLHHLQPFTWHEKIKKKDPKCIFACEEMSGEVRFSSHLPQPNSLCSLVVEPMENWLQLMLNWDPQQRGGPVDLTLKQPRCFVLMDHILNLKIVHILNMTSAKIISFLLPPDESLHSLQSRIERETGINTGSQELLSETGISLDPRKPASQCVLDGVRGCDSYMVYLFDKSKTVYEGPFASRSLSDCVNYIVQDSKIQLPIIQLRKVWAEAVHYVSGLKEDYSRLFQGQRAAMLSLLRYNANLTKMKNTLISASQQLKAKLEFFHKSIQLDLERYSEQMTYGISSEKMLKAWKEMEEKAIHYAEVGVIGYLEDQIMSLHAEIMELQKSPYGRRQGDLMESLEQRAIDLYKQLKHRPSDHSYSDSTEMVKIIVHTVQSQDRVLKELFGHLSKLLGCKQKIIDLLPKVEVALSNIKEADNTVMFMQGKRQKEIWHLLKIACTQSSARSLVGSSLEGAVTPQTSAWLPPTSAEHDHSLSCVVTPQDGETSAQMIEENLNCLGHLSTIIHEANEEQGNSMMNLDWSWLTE
As to conditions: at 1 µM.

Experiment [2] has as its target T1, Inhibitor of nuclear factor kappa-B kinase subunit alpha (Homo sapiens). As to conditions: at 10 µM.
Experiment [3] addresses Insulin receptor (Homo sapiens) (UniProt P06213). As to conditions: at 1 µM.
For experiment [4] the target is unchanged. Particulars: at 10 µM.
Experiment [5] shares this target. As to conditions: at 1 µM. The source holds these as a separate data set.
For experiment [6] the target is unchanged. As to conditions: at 10 µM. This is another data set of the same source.
Experiment [7] deals with T2, Interleukin-1 receptor-associated kinase 4 (Homo sapiens) (UniProt Q9NWZ3).
T2 sequence (whole entry): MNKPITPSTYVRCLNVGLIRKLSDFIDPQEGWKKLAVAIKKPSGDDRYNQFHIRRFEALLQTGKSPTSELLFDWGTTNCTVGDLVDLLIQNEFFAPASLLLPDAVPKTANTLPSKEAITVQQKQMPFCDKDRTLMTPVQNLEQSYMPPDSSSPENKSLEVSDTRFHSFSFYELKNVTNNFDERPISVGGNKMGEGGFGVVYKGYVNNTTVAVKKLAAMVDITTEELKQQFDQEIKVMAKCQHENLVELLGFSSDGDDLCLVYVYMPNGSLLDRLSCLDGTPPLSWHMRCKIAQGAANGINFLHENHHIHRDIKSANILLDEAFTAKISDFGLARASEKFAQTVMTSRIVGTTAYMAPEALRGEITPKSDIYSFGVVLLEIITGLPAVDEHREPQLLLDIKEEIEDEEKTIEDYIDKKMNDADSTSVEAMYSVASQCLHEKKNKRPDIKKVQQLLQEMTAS
Particulars: at 1 µM.

The target in experiment [8] is T2, Interleukin-1 receptor-associated kinase 4 (Homo sapiens). Particulars: at 10 µM.
Experiment [9] concerns the target Insulin receptor-related protein (Homo sapiens) (UniProt P14616). As to conditions: at 1 µM.
For experiment [10] the target is unchanged. As to conditions: at 10 µM.
Experiment [11] deals with T3, Tyrosine-protein kinase ITK/TSK (Homo sapiens) (UniProt Q08881).
T3 sequence (whole entry): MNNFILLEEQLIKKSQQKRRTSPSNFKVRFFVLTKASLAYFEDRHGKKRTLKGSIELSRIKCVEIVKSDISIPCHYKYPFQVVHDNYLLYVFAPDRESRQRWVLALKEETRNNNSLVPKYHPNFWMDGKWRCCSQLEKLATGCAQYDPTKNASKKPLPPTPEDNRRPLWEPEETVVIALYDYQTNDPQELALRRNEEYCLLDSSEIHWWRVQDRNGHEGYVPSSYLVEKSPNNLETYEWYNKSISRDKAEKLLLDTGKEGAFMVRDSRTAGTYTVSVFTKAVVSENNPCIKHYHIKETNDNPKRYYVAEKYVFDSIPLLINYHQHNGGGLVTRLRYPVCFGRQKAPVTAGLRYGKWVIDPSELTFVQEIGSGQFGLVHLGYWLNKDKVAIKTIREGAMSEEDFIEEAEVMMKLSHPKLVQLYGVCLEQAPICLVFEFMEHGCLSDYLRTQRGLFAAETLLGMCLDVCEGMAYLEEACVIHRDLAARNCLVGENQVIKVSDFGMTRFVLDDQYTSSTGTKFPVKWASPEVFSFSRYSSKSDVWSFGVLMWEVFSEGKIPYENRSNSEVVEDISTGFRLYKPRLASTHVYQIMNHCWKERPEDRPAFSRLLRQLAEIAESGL
As to conditions: at 1 µM.

Experiment [12] has as its target T3, Tyrosine-protein kinase ITK/TSK (Homo sapiens). Particulars: at 10 µM.
The target of experiment [13] is Tyrosine-protein kinase JAK2 (Homo sapiens) (UniProt O60674). Particulars: at 1 µM.
For experiment [14] the target is unchanged. As to conditions: at 10 µM.
Experiment [15] addresses T4, Tyrosine-protein kinase JAK3 (Homo sapiens) (UniProt P52333).
T4 sequence (whole entry): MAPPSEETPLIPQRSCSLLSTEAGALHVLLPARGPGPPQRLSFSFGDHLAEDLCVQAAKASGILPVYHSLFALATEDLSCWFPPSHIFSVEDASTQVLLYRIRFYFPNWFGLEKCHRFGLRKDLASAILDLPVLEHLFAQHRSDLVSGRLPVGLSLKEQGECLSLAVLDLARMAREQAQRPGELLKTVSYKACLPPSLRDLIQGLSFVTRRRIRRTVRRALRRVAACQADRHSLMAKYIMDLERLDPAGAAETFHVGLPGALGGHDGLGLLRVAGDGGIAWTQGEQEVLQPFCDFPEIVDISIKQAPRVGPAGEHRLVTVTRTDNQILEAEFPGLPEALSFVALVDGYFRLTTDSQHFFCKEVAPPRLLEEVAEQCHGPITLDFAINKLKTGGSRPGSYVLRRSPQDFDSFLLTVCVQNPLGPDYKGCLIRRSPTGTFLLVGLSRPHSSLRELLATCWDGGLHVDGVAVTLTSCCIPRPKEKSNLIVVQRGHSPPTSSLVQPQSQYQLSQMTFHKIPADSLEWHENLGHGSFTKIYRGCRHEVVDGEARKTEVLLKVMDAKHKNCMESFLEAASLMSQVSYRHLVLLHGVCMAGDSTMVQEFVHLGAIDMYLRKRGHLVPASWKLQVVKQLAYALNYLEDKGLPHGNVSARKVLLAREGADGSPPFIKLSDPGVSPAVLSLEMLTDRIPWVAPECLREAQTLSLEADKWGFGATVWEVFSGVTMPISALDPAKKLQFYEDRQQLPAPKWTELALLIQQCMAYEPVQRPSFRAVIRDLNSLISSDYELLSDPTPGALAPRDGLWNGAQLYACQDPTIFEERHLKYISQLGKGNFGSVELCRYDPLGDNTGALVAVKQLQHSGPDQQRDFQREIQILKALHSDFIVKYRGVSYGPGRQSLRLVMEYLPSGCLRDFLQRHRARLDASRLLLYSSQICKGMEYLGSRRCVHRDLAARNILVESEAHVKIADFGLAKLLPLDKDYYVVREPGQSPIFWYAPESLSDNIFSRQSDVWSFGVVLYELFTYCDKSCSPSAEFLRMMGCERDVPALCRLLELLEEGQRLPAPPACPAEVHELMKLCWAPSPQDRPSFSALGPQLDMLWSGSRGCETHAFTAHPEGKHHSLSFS
As to conditions: at 1 µM.

For experiment [16], the target named is T4, Tyrosine-protein kinase JAK3 (Homo sapiens). As to conditions: at 10 µM.
Experiment [17] addresses T5, Inhibitor of nuclear factor kappa-B kinase subunit beta (Homo sapiens) (UniProt O14920).
T5 sequence (whole entry): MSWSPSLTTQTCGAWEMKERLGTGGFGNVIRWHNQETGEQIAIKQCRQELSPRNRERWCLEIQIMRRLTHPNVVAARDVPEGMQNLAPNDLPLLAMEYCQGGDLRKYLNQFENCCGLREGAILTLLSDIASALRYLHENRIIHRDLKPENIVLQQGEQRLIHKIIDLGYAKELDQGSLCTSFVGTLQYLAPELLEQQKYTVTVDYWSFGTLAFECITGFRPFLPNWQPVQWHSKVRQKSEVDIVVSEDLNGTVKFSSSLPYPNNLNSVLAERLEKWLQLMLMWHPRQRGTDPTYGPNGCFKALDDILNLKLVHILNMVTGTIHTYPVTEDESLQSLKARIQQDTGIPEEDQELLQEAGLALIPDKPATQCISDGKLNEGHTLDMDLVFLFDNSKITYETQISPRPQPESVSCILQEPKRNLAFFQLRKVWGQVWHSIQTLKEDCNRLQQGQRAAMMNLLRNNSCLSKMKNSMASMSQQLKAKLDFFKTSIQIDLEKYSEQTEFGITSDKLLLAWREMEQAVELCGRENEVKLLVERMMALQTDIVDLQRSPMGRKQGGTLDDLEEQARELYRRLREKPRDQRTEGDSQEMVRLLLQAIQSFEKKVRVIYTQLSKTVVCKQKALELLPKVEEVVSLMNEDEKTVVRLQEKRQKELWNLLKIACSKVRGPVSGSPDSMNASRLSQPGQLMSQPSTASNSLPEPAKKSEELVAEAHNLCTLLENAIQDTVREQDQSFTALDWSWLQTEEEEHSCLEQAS
As to conditions: at 1 µM.

Experiment [18] deals with Interleukin-1 receptor-associated kinase 1 (Homo sapiens) (UniProt P51617). As to conditions: at 1 µM.
Experiment [19] has the same target. As to conditions: at 10 µM.
Experiment [20] addresses T5, Inhibitor of nuclear factor kappa-B kinase subunit beta (Homo sapiens). As to conditions: at 10 µM.

Chain of Insulin receptor-related protein (Homo sapiens) (P14616 27-742 limits assumed): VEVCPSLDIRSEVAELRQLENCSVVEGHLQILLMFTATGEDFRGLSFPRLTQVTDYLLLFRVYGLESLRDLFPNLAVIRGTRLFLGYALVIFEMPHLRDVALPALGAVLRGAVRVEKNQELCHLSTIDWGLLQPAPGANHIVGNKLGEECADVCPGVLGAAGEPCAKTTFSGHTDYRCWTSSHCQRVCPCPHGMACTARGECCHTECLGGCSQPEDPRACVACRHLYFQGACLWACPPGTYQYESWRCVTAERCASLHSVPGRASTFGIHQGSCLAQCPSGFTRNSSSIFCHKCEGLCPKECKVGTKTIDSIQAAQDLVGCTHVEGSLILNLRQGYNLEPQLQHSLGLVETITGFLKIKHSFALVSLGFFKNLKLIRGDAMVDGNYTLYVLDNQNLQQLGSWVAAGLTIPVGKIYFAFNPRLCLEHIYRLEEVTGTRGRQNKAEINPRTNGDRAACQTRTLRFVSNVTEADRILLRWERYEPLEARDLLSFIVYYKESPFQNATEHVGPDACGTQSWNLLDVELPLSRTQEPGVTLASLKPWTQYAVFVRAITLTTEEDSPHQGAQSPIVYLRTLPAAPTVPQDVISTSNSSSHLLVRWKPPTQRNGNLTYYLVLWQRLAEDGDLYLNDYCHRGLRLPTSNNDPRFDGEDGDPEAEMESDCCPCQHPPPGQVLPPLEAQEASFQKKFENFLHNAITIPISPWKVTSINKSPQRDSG
Chain of Insulin receptor-related protein (Homo sapiens) (P14616 747-1297 limits assumed): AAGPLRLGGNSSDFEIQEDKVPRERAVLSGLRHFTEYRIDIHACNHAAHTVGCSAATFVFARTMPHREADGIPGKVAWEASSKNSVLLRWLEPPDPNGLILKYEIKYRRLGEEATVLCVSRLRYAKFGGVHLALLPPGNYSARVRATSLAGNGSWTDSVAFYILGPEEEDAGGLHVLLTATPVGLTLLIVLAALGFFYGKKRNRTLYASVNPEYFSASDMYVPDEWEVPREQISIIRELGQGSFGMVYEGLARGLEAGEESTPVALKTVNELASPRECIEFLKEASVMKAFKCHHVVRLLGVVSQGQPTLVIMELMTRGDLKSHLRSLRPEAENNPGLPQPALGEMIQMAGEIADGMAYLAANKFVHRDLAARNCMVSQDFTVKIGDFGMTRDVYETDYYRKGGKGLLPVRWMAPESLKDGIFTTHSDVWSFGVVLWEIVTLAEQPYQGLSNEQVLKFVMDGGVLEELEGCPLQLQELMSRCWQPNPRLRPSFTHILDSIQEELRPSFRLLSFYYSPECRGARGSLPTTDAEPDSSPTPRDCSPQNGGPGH
Chain of Interleukin-1 receptor-associated kinase 1 (Homo sapiens) (P51617 whole entry, looked up): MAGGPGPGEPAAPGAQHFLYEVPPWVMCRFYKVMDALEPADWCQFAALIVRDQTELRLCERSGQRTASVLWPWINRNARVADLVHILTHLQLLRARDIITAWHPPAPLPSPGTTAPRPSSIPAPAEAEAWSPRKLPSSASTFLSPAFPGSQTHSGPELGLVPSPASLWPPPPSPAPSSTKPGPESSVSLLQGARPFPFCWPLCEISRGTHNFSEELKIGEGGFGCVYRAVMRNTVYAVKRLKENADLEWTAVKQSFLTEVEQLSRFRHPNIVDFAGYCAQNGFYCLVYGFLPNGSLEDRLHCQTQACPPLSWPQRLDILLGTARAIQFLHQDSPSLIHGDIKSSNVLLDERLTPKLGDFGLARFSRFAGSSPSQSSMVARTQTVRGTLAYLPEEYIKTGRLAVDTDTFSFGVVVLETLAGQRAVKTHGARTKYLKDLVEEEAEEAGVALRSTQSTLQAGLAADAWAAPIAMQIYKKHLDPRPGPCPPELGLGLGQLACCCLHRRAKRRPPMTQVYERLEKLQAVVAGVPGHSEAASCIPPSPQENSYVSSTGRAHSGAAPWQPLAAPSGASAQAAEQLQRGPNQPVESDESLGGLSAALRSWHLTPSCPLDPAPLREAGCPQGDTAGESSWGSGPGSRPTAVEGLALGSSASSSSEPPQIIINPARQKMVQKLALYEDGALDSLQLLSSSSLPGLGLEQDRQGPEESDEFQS
Chain of Tyrosine-protein kinase JAK2 (Homo sapiens) (O60674 whole entry): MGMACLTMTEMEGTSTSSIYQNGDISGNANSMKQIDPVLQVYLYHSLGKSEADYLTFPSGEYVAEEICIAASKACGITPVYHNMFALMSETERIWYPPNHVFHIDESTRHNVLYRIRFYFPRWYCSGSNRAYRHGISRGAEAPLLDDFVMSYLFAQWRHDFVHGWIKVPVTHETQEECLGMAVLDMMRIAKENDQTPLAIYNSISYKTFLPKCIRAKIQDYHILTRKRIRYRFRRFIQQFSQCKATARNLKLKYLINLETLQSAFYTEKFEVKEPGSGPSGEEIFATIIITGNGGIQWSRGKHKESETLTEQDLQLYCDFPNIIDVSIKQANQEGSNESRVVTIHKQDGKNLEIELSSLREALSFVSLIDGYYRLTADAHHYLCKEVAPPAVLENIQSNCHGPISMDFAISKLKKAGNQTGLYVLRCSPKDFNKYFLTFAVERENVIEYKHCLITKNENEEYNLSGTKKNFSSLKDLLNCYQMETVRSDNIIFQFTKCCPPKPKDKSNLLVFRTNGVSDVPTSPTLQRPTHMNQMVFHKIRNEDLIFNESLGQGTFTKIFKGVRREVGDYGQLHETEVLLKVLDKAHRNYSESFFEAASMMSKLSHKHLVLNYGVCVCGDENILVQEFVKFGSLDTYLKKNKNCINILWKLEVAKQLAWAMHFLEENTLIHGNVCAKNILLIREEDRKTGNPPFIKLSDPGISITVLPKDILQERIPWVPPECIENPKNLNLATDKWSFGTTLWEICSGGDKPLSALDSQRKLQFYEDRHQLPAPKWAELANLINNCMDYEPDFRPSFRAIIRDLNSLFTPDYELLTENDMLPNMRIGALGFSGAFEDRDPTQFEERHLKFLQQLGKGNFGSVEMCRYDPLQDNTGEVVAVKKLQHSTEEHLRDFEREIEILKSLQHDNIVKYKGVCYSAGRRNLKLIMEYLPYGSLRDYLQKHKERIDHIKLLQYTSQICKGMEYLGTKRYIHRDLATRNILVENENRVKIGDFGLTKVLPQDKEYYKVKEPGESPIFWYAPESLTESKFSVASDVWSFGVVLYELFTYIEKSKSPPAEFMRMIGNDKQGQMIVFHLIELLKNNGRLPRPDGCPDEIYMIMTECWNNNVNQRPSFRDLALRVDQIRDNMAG
Chain of Insulin receptor (Homo sapiens) (P06213 28-758 limits assumed): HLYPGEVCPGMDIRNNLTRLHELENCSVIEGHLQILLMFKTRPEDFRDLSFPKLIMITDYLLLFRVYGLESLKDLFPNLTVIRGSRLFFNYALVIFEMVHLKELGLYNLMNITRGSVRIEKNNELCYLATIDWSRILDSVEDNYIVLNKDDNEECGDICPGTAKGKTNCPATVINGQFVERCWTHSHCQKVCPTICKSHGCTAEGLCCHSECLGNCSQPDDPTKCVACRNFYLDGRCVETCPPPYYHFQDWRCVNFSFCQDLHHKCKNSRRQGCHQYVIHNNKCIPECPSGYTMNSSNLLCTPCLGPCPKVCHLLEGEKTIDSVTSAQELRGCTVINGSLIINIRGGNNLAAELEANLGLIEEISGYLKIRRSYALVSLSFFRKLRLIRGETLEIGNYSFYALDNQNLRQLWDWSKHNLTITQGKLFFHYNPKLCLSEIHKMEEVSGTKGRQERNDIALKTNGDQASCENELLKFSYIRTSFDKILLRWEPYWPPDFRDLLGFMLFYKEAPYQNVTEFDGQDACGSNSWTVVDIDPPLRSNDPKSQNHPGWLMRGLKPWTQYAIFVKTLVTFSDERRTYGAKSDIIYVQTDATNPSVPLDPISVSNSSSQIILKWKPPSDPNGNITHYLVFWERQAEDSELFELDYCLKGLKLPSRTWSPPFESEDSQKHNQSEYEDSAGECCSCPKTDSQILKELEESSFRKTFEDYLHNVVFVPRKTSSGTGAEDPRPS
Chain of Insulin receptor (Homo sapiens) (P06213 763-1382 limits assumed): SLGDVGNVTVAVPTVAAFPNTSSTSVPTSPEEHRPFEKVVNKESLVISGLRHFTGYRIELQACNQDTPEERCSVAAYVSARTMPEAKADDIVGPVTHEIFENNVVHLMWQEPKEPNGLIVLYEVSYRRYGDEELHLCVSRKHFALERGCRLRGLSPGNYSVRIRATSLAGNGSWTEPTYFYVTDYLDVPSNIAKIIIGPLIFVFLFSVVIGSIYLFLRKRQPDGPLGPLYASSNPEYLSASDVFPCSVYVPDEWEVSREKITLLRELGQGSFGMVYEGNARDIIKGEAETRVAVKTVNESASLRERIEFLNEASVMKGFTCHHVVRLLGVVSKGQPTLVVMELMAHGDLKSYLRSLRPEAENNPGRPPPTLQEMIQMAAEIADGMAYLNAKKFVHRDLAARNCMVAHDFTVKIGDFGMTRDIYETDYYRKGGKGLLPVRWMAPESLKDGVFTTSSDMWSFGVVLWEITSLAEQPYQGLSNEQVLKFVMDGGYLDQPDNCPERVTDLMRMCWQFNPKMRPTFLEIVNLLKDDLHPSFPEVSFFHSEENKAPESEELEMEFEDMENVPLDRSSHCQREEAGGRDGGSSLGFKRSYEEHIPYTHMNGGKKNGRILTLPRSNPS

Take `O=C1NC(=O)c2c1c1c3ccccc3n3c1c1c2c2ccccc2n1C1CCC3O1`: the residual activity in [1] is 93%; in experiment [2], 73%; in [3] it was 94%; in experiment [4] it was 79%; in experiment [5], 100%; in [6], 88%. The residual activity amounted to 38% in experiment [7]; 18% in experiment [8]; 74% in [9]; 63% in [10]; 88% in experiment [11]; 70% in [12]. Besides, the residual activity in experiment [13] is 86%; in experiment [14], 82%; in [15], 8%; in experiment [16], 9%.
For `CC(C)[C@H](CO)Nc1nc(Nc2cccc(Cl)c2)c2ncn(C(C)C)c2n1`, the residual activity in experiment [17] stood at 116%; in experiment [3], 81%; in [4] it was 33%; in experiment [5], 34%; in [6] it was 4%; in experiment [18] it was 81%. Further, the residual activity in [19] was 23%; in experiment [7], 45%; in experiment [8], 9%; in [9], 83%; in [10], 3%; in [11] it was 68%. Moreover, the residual activity came out at 11% in experiment [12] and 73% in experiment [14].
Take `CC(C)(C)c1cc(C=C(C#N)C#N)cc(Br)c1O`: the residual activity came to 101% in [1]; 99% in experiment [2]; 98% in [17]; 99% in experiment [20]; 122% in experiment [3]; 108% in experiment [4]. Moreover, the residual activity was found to be 109% in experiment [5]; 105% in experiment [6]; 117% in experiment [18]; 107% in experiment [19]; 112% in experiment [7]; 105% in [9]. Moreover, the residual activity was 102% in experiment [10]; 105% in experiment [11]; 104% in experiment [12]; 110% in experiment [13]; 113% in experiment [14]; 105% in experiment [15].
Take `COc1ccc2c(c1)/C(=C/c1cnc[nH]1)C(=O)N2`: the residual activity in [1] was determined as 74%; in [2], 23%; in experiment [20] it was 59%; in [19] it was 37%; in experiment [12] it was 42%; in experiment [14] it was 29%. In addition, the residual activity in [15] is 48%; in experiment [16], 10%.

The record behind these values is ChEMBL document CHEMBL2218924, “A broad activity screen in support of a chemogenomic map for kinase signalling research and drug discovery” (Biochem J, 2013).
